Here are results for seven compounds from PubChem BioAssay (Tox21).

Values without a mark were called inactive. Records with an inconclusive call do not appear. The source made the active and inactive calls. Unless noted, the call rests on the fitted dose curve; in most records, active means well fitted curve in the direction sought with a large enough effect in the repeat runs; inconclusive means weak or mixed curves; inactive means no such curve, though single readings can be large; an effect the other way counts as inactive or inconclusive.

Test [1] is described as follows: qHTS assay for small molecule agonists of the p53 signaling pathway (AID 651631; calls by dose curve; further: nearly all actives have a fitted effect of over 15% in size; further: potency means the concentration at half of the fitted maximal effect). The gist of the method:
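Read-out is beta-lactamase FRET fluorescence measured 2 h after substrate addition at room temperature, in HCT-116 cells with a p53 response element-driven reporter exposed to compounds for 16 h at 37 °C.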

Test [2] in a line: qHTS assay for small molecules that induce genotoxicity in human embryonic kidney cells expressing luciferase-tagged ATAD5 (AID 651632). Further: nearly all actives have a fitted effect of over 15% in size. The gist of the method: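 Increased luciferase signal from ATAD5-tagged reporter cells indicates DNA-damage-driven ATAD5 induction. HEK293T cells are treated for 16 hr at 37C before detection with Amplite.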
A short description of test [3]: qHTS assay for small molecule agonists of the p53 signaling pathway - cell viability (AID 651633; calls by dose curve;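 further: p53RE-bla HCT reporter cells with a stable beta-lactamase p53 reporter; series mostly up to about 83 µM; nearly all actives have a fitted effect of over 30% in size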). The gist of the method: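 Viability counter-read: CellTiter-Glo luminescence (30 min, room temperature) in the same p53RE-bla plates. These plates had been exposed to compounds for 16 h at 37 C.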
The nature of test [4]: qHTS assay for small molecules that induce genotoxicity in human embryonic kidney cells expressing luciferase-tagged ATAD5 - cell viability (AID 651634; calls by dose curve; further: nearly all actives have a fitted effect of over 25% in size). The gist of the method:
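Cytotoxicity counterscreen in HEK293T cells bearing an ATAD5-luciferase reporter: live-cell protease activity measured by CellTiter-Fluor fluorescence after 15.5 hr compound exposure.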

Test [5] is described as follows: qHTS assay for small molecule disruptors of the mitochondrial membrane potential - cell viability (AID 720634; calls by dose curve;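 further: human HepG2 liver cancer cells; series mostly up to about 83 µM; nearly all actives have a fitted effect of over 20% in size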). The gist of the method:
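After overnight attachment at 37 C, HepG2 cells received compound or DMSO vehicle for 1 hr. Viability is then taken from ATP-driven luminescence following a 30 min room-temperature CellTiter-Glo step.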

Test [6] can be described thus: qHTS assay to test for compound auto fluorescence at 590 nm (red) in HepG2 cells (AID 720674). The gist of the method: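 1 hr compound incubation on HepG2 cells, 37 C, 5% CO2; plate read ex 540 nm / em 590 nm; intensities reported as Rose Bengal sodium equivalents.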
The nature of test [7]: qHTS assay to test for compound auto fluorescence at 535 nm (green) in HepG2 cells (AID 720675).
Test [8] is described as follows: qHTS assay to test for compound auto fluorescence at 460 nm (blue) in HEK293 cells (AID 720678). The method in brief: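 Intrinsic compound fluorescence is recorded in live HEK293 cultures after overnight incubation at 37C, 5% CO2, using excitation 405 nm and emission 460 nm. Values are referenced to triamterene.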
Test [9] in a line: qHTS assay to test for compound auto fluorescence at 590 nm (red) in HEK293 cells (AID 720679). The method in brief:
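Red autofluorescence, HEK293 cells: 2,000 cells/well; attach 4-5 hr 37C; add 23 nL cpd or DMSO; incubate o/n 37C 5% CO2; read Ex540/Em590; Rose Bengal sodium reference.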

Test [10] in a line: qHTS assay to test for compound auto fluorescence at 535 nm (green) in HEK293 cells (AID 720680).
Test [11] is described as follows: qHTS assay to test for compound auto fluorescence at 460 nm (blue) in HEK293 cell free culture (AID 720681). The gist of the method:
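Blue fluorescence (Ex 405/Em 460 nm, triamterene-equivalent) was read immediately after pin transfer of compound or DMSO into medium (DMEM, 10% FBS) without cells.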

Test [12] is described as follows: qHTS assay to test for compound auto fluorescence at 590 nm (red) in HEK293 cell free culture (AID 720683). The gist of the method:
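Red-channel autofluorescence of compounds in culture medium (DMEM, 10% FBS), no cells, measured at 540/590 nm. Rose Bengal sodium is the reference fluorophore for equivalence.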

Test [13] can be described thus: qHTS assay to test for compound auto fluorescence at 590 nm (red) in HepG2 cell free culture (AID 720684). The method in brief:
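Plate contents were MEM with 10% FBS plus test compound or DMSO, no cells. Fluorescence was recorded with 540 nm excitation and 590 nm emission.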

A short description of test [14]: qHTS assay to test for compound auto fluorescence at 460 nm (blue) in HepG2 cell free culture (AID 720685). The method in brief:
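Compound (23 nL) or DMSO pinned into cell-free MEM with 10% FBS; blue fluorescence read at 405/460 nm excitation/emission, expressed as auto-fluorescence equivalency to triamterene.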

Test [15] is described as follows: qHTS assay to test for compound auto fluorescence at 535 nm (green) in HepG2 cell free culture (AID 720686).
The nature of test [16]: qHTS assay to test for compound auto fluorescence at 460 nm (blue) in HepG2 cells (AID 720687). The gist of the method:
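Blue-channel autofluorescence (Ex/Em 405/460 nm, triamterene-equivalent) was measured after 1 hr compound exposure at 37 C, 5% CO2. Cells were HepG2, plated overnight at 37 C in MEM plus 10% FBS.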

In test [17] the target is Glucocorticoid receptor (Homo sapiens) (UniProt P04150). The test can be described thus: qHTS assay to identify small molecule agonists of the glucocorticoid receptor (GR) signaling pathway (AID 720691; active means well fitted activation curve with a large enough effect in the signal ratio in the repeat runs, not every such curve was filed as active; the % refers to the signal ratio). The gist of the method: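 Agonist mode in a HeLa line carrying a GRE-controlled beta-lactamase reporter. Compounds act for 18 h at 37 C before a 2 h room-temperature FRET substrate step and fluorescence reading.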

Test [18] is described as follows: qHTS assay for small molecule disruptors of the mitochondrial membrane potential (AID 720635). The method in brief: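 Mitochondrial membrane potential tracked with Mito-MPS dye, red aggregates (ex 540/em 590 nm) against green monomers (ex 490/em 535 nm). Compound treatment 1 hr at 37C, dye 30 min in HepG2.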
Test [19] deals with Glucocorticoid receptor (Homo sapiens) (UniProt P04150). As to the kind of experiment: qHTS assay to identify small molecule antagonists of the glucocorticoid receptor (GR) signaling pathway (AID 720692; active means well fitted inhibition curve with a large enough effect in the signal ratio in the repeat runs, not every such curve was filed as active; the % refers to the signal ratio). The gist of the method:
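Cells plated, rested 4 h at 37 C/5% CO2; compounds in DMSO pin-transferred; dexamethasone added to 5 nM final; 18 h at 37 C; B/G FRET substrate added, 2 h room temperature; fluorescence measured.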

A short description of test [20]: qHTS assay to test for compound auto fluorescence at 535 nm (green) in HEK293 cell free culture (AID 720682). The gist of the method:
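Fluorescein serves as the green reference fluorophore; each compound's intrinsic emission at 535 nm (excitation 485 nm) is reported as an equivalent amount of that dye, measured in serum-containing DMEM without cells.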

Sequence of Glucocorticoid receptor (Homo sapiens) (P04150 whole entry, looked up): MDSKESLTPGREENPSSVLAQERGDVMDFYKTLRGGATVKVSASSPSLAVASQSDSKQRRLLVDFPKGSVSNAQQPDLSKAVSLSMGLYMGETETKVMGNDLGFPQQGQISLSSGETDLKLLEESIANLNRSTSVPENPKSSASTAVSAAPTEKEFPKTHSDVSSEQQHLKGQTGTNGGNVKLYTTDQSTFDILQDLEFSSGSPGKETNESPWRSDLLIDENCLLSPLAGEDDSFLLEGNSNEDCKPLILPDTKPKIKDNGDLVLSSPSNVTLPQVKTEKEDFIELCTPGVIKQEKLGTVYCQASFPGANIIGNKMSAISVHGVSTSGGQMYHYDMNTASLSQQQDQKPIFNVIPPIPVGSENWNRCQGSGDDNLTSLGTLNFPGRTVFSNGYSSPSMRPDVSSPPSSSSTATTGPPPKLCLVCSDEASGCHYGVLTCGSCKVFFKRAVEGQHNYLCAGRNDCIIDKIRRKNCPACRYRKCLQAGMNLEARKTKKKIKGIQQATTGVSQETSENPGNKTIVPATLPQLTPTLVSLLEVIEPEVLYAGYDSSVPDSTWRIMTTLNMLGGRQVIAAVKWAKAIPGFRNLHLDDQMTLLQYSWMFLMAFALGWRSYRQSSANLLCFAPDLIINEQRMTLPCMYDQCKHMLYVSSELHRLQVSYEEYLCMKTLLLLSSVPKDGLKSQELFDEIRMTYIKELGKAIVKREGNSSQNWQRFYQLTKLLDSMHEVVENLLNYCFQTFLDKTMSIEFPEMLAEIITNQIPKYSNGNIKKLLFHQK

For the compound `NNC(=O)c1ccccc1`, the Potency entry in [1], in test [2], in test [3], in test [4], in test [5] and in test [8] was “inactive” throughout. The Potency result in [11], in test [14], in test [16] and in [17] was “inactive” throughout. Also, the outcome in test [6], in [7], in test [9], in test [10], in [12] and in test [13] was inactive. For the same compound, the result in test [15] was inactive.

Consider `CN(C)[C@@H]1C(=O)C(C(N)=O)=C(O)[C@@]2(O)C(=O)C3=C(O)c4c(O)ccc(Cl)c4[C@@](C)(O)[C@H]3C[C@@H]12`, for which the Potency result in test [1], in [2], in [3], in test [4], in [5] and in test [18] was “inactive” in each case. Also, the Potency result in [8], in test [11], in test [14], in [16], in [17] and in test [19] was “inactive” each time. Also, the outcome in [6], in [7], in test [9], in test [10], in test [12] and in [13] was inactive. Moreover, in [15], the outcome was inactive.

In the case of `C[C@]12CC[C@@H]3c4ccc(OC(=O)N(CCCl)CCCl)cc4CC[C@H]3[C@@H]1CC[C@@H]2O`, the Potency in test [1] is 21.1 µM (active). The Potency entry in test [2], in [3], in test [4], in [5], in [18] and in test [8] was “inactive” throughout. Besides, the Potency entry in test [11], in test [14], in test [16], in test [17] and in [19] was “inactive” throughout. Moreover, the result in test [6], in test [7], in test [9], in test [10], in test [12] and in test [13] was inactive. In test [15], the compound was classed as inactive.

On to `CNC(C)Cc1ccc2c(c1)OCO2` (configuration not stated), for which the Potency result in [1], in test [2], in test [3], in test [5], in test [18] and in test [8] was “inactive” each time. The Potency entry in test [11], in [14] and in test [16] was “inactive” in each case. Further, the compound was called inactive in [6], in [7], in test [9], in test [10], in [20] and in test [12]. Also, the compound was called inactive in test [13] and in [15].

For `CC(C)OS(C)(=O)=O`, the Potency result in test [1], in test [2], in test [3], in [4], in test [5] and in test [8] was “inactive” in each case. Moreover, the Potency result in [11] and in test [16] was “inactive” throughout. In addition, the result in test [6], in [7], in test [9], in [10], in test [20] and in test [12] was inactive. In addition, the call in test [13] and in test [15] was inactive.

With `CC(=O)/C=C/c1ccc2c(c1)OCO2`, in test [1], the Potency is 30.8 µM (active). Also, the Potency entry in test [2], in test [3], in test [4], in test [5], in test [18] and in [14] was “inactive” each time. The Potency result in test [16] and in [17] was “inactive” in each case. The compound was classed as inactive in test [6], in [7], in test [9], in [10], in test [12] and in test [13]. Moreover, in test [15], the compound was classed as inactive.

`CCCCCCCCCCCCCN1CC(C)OC(C)C1` (configuration not stated): the Potency entry in test [1], in test [2], in [3], in [4], in test [5] and in test [8] was “inactive” each time. Moreover, the Potency entry in test [14], in test [16], in test [17] and in test [19] was “inactive” throughout. Further, the compound was classed as inactive in test [6], in [7], in test [9], in test [10], in [20] and in test [12]. Also, the compound was classed as inactive in [13] and in test [15].
